Most compounds without a hit are left out; they make up all but 4.2% or so of the library.
hgDAF-12 ag – hgDAF-12 agonism, primary luciferase screen; HEK293 GAL4-hgDAF12 UAS-luciferase reporter, agonist luminescence; normalized to butyrate control; activation, % at 6.8 µM; actives 1.8% (n = 370,000); AID 687014;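 active means activation above a cutoff set at the mean of all screened compounds plus 3 SD, cut at about 10% in these data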;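 further: 0% = DMSO wells and 100% = sodium butyrate wells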
ssDAF-12 act – S. stercoralis DAF-12 activation, primary screen; HEK293 ssDAF-12/GRIP1 lit1-tk-luc reporter, luminescence; % of 3 µM dafachronic acid response; activation, % at 6.8 µM; actives 1% (n = 370,000);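 active means activation above the mean over all tested compounds plus 3 SD, cut at about 0.9% in these data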;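 further: 0% = DMSO-only wells and 100% = 3 µM delta7-dafachronic acid wells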
esBAF inh – SWI/SNF esBAF complex inhibition | mouse ES cells, Bmi1-luciferase knock-in reporter, 24 h; 100% = twice the neutral-well signal | reporter increase, % at 12.5 µM | actives 2% (n = 350,000); in the data active means activation above about 40%; inconclusive means no clear call, values can overlap the other calls;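 further: 0% = median of the plate's neutral control wells and 100% = double that signal; a rise in the Bmi1 reporter signal indicates esBAF inhibition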
Wnt bcat act – Wnt/beta-catenin pathway activation | Wnt/beta-catenin reporter cell assay, activator, plate reader | activation, % at 9.35 µM | actives 1.2% (n = 300,000) | AID 743398; in the data active means activation above about 30%, passing the limit was not always enough; inconclusive means no clear call, values can overlap the other calls;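 further: 0% = neutral control wells and 100% = positive control wells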
hcDAF-12 act – H. contortus DAF-12 activation, primary screen; HEK293 hcDAF-12 lit1-tk-luc reporter, luminescence; 0% DMSO, 100% Δ7-dafachronic acid; activation, % at 6.8 µM; actives 1.4% (n = 370,000);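 active means activation above the mean of all tested compounds plus 3 SD, cut at about 5.5% in these data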;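 further: 100% = response to 3 µM Δ7-dafachronic acid high control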
DAX1 StAR inh – blocks DAX1 repression of SF-1 activated StAR promoter; HEK293T StAR-luciferase reporter, SF-1/DAX-1 repression relief; inhibition, % at 6.8 µM; actives 1.1% (n = 370,000);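 active means inhibition above the mean over all tested compounds plus 3 SD, cut at about 3.6% in these data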;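 further: 0% = DAX-1 cells with DMSO and 100% = cells lacking DAX-1 with DMSO; higher inhibition means more luminescence from relief of DAX-1 repression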
LXRb hcDAF ctr – LXR-beta agonism as hcDAF-12 counter-screen. shares compounds with hcDAF-12 act. HEK293 Gal4-LXR tk-luc reporter, luminescence, 24 h; normalized: DMSO 0%, positive control 100%. activation, % at 6.8 µM. 3,400 tested, under 10 active;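 active means mean percent activation of the reporter above a cutoff set as the average over tested compounds plus their standard deviation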
Target sequence (P55055 whole entry, looked up, the tested form may be a part): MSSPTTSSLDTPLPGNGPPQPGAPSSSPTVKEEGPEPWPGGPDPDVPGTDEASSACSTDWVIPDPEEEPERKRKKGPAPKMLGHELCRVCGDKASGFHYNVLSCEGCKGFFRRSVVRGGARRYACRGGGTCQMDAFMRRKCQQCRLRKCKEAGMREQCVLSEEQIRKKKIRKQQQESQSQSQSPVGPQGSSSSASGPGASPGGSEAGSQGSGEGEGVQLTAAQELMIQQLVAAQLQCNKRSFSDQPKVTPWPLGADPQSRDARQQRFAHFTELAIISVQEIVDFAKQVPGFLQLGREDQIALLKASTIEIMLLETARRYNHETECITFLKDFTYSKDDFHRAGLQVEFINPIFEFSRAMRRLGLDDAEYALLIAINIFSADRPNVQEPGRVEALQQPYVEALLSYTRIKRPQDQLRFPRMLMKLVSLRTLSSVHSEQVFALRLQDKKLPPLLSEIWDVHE
hcDAF12 ag – confirmation of H. contortus DAF-12 agonists. shares compounds with hcDAF-12 act. HEK293 hcDAF-12 lit1-tk-luc reporter, luminescence; % of Δ7-dafachronic acid response. activation, % at 6.8 µM. actives 61% (n = 3,400);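 active means mean activation across triplicate tests above the threshold derived from the earlier primary screen, cut at about 5.5% in these data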;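 further: 0% = DMSO only wells and 100% = 3 µM Δ7-dafachronic acid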
Numbers without * were called inactive; ! = repeats disagree.

For N/C(CS(=O)(=O)c1ccccn1)=N\OC(=O)c1ccccc1Cl the results were hgDAF-12 ag 8, ssDAF-12 act 0, Wnt bcat act 54*, hcDAF-12 act 7.3*, DAX1 StAR inh 1, LXRb hcDAF ctr 1 and hcDAF12 ag 4.
`Cc1cccc(NC(=O)c2ccc(C(=O)c3ccccc3)cc2)n1` gave hgDAF-12 ag 6, ssDAF-12 act -1, esBAF inh -16, Wnt bcat act 22, hcDAF-12 act 0 and DAX1 StAR inh 2.
Screening CC(C)(C)NC(=O)C(c1cccnc1)N(C(=O)c1ccc(Cl)nc1)C1CCCC1 (stereo unspecified) returned hgDAF-12 ag 0, ssDAF-12 act -1, esBAF inh 3, Wnt bcat act 0, hcDAF-12 act -1 and DAX1 StAR inh 0.
For CN(C)c1ccc(C(=O)OCC(=O)c2cccs2)cc1 the results were hgDAF-12 ag 20*, ssDAF-12 act 1.1*, Wnt bcat act 1, hcDAF-12 act 8.4*, DAX1 StAR inh 4.2*, LXRb hcDAF ctr 1 and hcDAF12 ag 4.
`CC(=O)N[C@H](Cc1c[nH]c2ccccc12)C(=O)O` gave hgDAF-12 ag 1, ssDAF-12 act 0, esBAF inh -3, Wnt bcat act -4, hcDAF-12 act 8.2*, DAX1 StAR inh 0, LXRb hcDAF ctr 0 and hcDAF12 ag 0.
Screening CC(=O)N1CCN(c2ccc(Oc3ncnc4sccc34)cc2)CC1 returned hgDAF-12 ag -1, ssDAF-12 act -1, esBAF inh -11, Wnt bcat act -7, hcDAF-12 act -3 and DAX1 StAR inh -1.
Screening CS(=O)(=O)c1ccccc1COC(=O)Nc1ccc(Cl)cc1 returned hgDAF-12 ag 6, ssDAF-12 act -1, esBAF inh 10, hcDAF-12 act -1 and DAX1 StAR inh 1.
Screening CN1CCC/C1=C/C=C1\SC(=S)NC1=O returned hgDAF-12 ag 1, ssDAF-12 act -1, Wnt bcat act 18, hcDAF-12 act 7.0*, DAX1 StAR inh 1, LXRb hcDAF ctr 0 and hcDAF12 ag 3.
`CCN(CC(=O)Nc1ccc2c(c1)OCCO2)C(=O)c1cc(Cl)nc2ccccc12` gave hgDAF-12 ag 8, ssDAF-12 act -1, esBAF inh 1, Wnt bcat act -2, hcDAF-12 act 0 and DAX1 StAR inh -1.
Cc1ccc(S(=O)(=O)Nc2cccc3c2O[C@@H](CN(C)Cc2ccc(Cl)c(Cl)c2)[C@@H](C)CN([C@H](C)CO)C3=O)cc1 was read as esBAF inh -12.
`Cc1cccc(NC(=O)Nc2cccc(C)n2)n1` gave hgDAF-12 ag 3, ssDAF-12 act -1, esBAF inh 13, hcDAF-12 act -1 and DAX1 StAR inh 0.
Screening CC(C)NC(=O)Nc1ccc2c(c1)C(=O)N([C@H](C)CO)C[C@H](C)[C@H](CN(C)Cc1ccc(C(F)(F)F)cc1)OCCCC[C@H](C)O2 returned esBAF inh -4.
For CC(C)NC(=O)Nc1ccc2c(c1)C(=O)N([C@H](C)CO)C[C@@H](C)[C@@H](CN(C)Cc1ccc(Cl)c(Cl)c1)O2 the results were esBAF inh -2.
Screening Cc1cc(O)c(C(=O)/C=C/c2ccc(C(C)C)cc2)c(=O)o1 returned hgDAF-12 ag 11*, ssDAF-12 act 1.1*, esBAF inh 24, Wnt bcat act 39*, hcDAF-12 act 8.6*, DAX1 StAR inh 2, LXRb hcDAF ctr 0 and hcDAF12 ag 3.
For O=C(N/N=C/c1cccc2ccccc12)c1ccccc1Cl the results were hgDAF-12 ag 2, ssDAF-12 act -1, esBAF inh 13, Wnt bcat act 4, hcDAF-12 act -2 and DAX1 StAR inh 0.
Cc1ccnc(NS(=O)(=O)c2ccc(NC(=O)c3ccc(S(=O)(=O)N4CC(C)OC(C)C4)cc3)cc2)n1 (stereo unspecified) was read as hgDAF-12 ag 0, ssDAF-12 act -1, hcDAF-12 act 19*, DAX1 StAR inh 1, LXRb hcDAF ctr 0 and hcDAF12 ag 1.
Screening CCCCN(C)CCCNC(=O)c1cc(Nc2ccc(OC)c(OC)c2)nc2ccccc12 returned hgDAF-12 ag 1, ssDAF-12 act 0, esBAF inh 7, Wnt bcat act 2, hcDAF-12 act 7.8*, DAX1 StAR inh 1, LXRb hcDAF ctr 0 and hcDAF12 ag 1.
For CCc1ccc(C2c3[nH]c4ccccc4c3CCN2C(=O)CN2CCN(CC)CC2)cc1 (stereo unspecified) the results were hgDAF-12 ag 0, ssDAF-12 act 1, Wnt bcat act 0, hcDAF-12 act 8.5*, DAX1 StAR inh 0, LXRb hcDAF ctr 0 and hcDAF12 ag 4.
COc1ccc(CCC(=O)Nc2ccc(OC)c(S(=O)(=O)N3CCCCC3)c2)cc1OC was read as hgDAF-12 ag -4, ssDAF-12 act -2, esBAF inh 4, Wnt bcat act -4, hcDAF-12 act 1 and DAX1 StAR inh -3.
`CO[C@H]1CC[C@@H]2CCOc3ccc(C#N)cc3C(=O)N(C)C[C@@H](OC)[C@H](C)C(=O)N(C)C[C@H]1O2` gave esBAF inh 8.
Screening CCN1CCN(C(=O)C2CCN(c3nnc(-n4c(C)ccc4C)s3)CC2)CC1 returned hgDAF-12 ag 4, ssDAF-12 act 0, esBAF inh -2, Wnt bcat act 2, hcDAF-12 act 11*, DAX1 StAR inh 0, LXRb hcDAF ctr 0 and hcDAF12 ag 1.
`Cc1ccc(C(=O)/C=C/Nc2ccc(S(=O)(=O)Nc3cc(C)nc(C)n3)cc2)cc1` gave hgDAF-12 ag 0, ssDAF-12 act 0, Wnt bcat act -2, hcDAF-12 act -1 and DAX1 StAR inh 0.
For CCCOc1ccc(C2Nc3cccc4cccc(c34)N2)cc1 the results were hgDAF-12 ag 2, ssDAF-12 act 0, esBAF inh 5, Wnt bcat act 12, hcDAF-12 act 6.7*, DAX1 StAR inh 0, LXRb hcDAF ctr 0 and hcDAF12 ag 4.
`O=C(Nc1ccc2nccnc2c1)c1cnccn1` gave hgDAF-12 ag 5, ssDAF-12 act -1, esBAF inh 36, Wnt bcat act 16, hcDAF-12 act 6.7*, DAX1 StAR inh 2, LXRb hcDAF ctr 0 and hcDAF12 ag 2.
For CSc1ccc(C2c3[nH]c4ccccc4c3CCN2C(=O)c2ccnn2C)cc1 (stereo unspecified) the results were hgDAF-12 ag 7, ssDAF-12 act 2.0*, Wnt bcat act 42*, hcDAF-12 act 10*, DAX1 StAR inh 0, LXRb hcDAF ctr 1 and hcDAF12 ag 8.3*.

Screening results deposited in PubChem by several laboratories.
